# Most compounds without a hit are left out; they make up all but 3.2% or so of the library.
# FBPA coupling cs: qHTS Assay for Inhibitors of Fructose-1,6-bisphosphate Aldolase from Giardia Lamblia: Coupling assay counterscreen | coupling enzyme system counterscreen, AmpLite Red fluorescence | activity change, negative = inhibition, % at 58.2 µM, hits read low | 0.67% of 290,000 active | AID 2472, 2010; in the data active = activity change below about -30%
#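 Fluorescence at 525 nm excitation and 598 nm emission measured inhibition of the coupled detection system without aldolase. Compounds (at 57.5 uM final) were preincubated 10 min at room temperature with coupling enzyme reagent before a 20 min substrate/AmpLite Red step.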
# GALK inhibitor: qHTS Assay for Inhibitors of Human Galactokinase (GALK); Purified GALK, Kinase-Glo residual ATP luminescence; Potency, µM (doses to about 57.5 µM), for the others: top-dose activity change, negative = inhibition, actives largely listed as inhibitors; 0.007% of 270,000 active; AID 1868, 2009; also: potency is read from the fitted curve at half-maximal effect
#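 The enzyme phosphorylates galactose (100 uM) using ATP (35 uM); inhibition is detected as higher residual ATP, quantified by bioluminescence after 1 h reaction at room temperature, pH 8.0.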
# USP1 inh: Inhibitors of USP1/UAF1: Primary Screen. recombinant USP1/UAF1, Ub-Rhodamine cleavage fluorescence. Potency, µM (titrated, usually from 57.1 µM), inactives show at the highest dose activity change, negative = inhibition, usual class: inhibitors. 0.23% of 390,000 active; also: potency is read from the fitted curve at half-maximal effect; nearly all actives have a fitted effect of over 60% in size
#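 USP1/UAF1 complex at 1 nM was preincubated with compound for 15 min at room temperature, then Ub-Rho substrate (150nM final) was added. Fluorescence (480/540 nm) was read kinetically, 6 reads every 60 seconds.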
# PLK1 PBD block: qHTS for Inhibitors of PLK1-PDB (polo-like kinase 1 - polo-box domain): Primary Screen. Serine/threonine-protein kinase PLK1 (Homo sapiens), P53350. Plk1 PBD binding of FITC phosphopeptide, fluorescence polarization. Potency, µM, for inactives: max response, negative = inhibition, most hits filed as inhibitors. 2.8% of 360,000 active; also: potency is read from the fitted curve at half-maximal effect; series mostly up to about 57 µM; nearly all actives have a fitted effect of over 65% in size
# Target sequence (P53350 whole entry, looked up, the tested form may be a part): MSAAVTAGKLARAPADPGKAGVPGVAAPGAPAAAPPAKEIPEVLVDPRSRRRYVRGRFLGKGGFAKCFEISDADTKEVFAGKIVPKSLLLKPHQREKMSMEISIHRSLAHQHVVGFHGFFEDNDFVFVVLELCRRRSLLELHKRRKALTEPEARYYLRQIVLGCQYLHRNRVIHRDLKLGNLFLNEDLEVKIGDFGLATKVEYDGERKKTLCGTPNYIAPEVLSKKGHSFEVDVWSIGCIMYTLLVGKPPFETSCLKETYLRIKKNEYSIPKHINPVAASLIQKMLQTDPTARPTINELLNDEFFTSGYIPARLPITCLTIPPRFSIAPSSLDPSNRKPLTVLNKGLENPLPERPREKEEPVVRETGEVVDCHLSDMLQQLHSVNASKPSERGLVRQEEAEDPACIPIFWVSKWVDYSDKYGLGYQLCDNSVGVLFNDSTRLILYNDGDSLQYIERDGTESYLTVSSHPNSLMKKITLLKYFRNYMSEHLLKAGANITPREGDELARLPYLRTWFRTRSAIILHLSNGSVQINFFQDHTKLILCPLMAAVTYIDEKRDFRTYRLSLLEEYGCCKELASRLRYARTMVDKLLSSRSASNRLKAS
# VDR inhibitor: Inhibitors of the vitamin D receptor (VDR): qHTS; VDR-SRC2-3 peptide fluorescence polarization, 2 h; AID 504847, 2011; 0.93% of 400,000 active; Potency, µM, for inactives: max response, negative = inhibition, most hits filed as inhibitors; also: potency is read from the fitted curve at half-maximal effect
#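 Signal is fluorescence polarization, reporting how far test compounds block the interaction of VDR with the SRC2-3 coregulator peptide after a 2 h room-temperature incubation.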
# USP2a inh: qHTS Assay for Inhibitors of Ubiquitin-specific Protease USP2a Using CHOP2 as the Reporter; USP2 core, Ub-CHOP2 coupled fluorogenic reporter, 485/531; Potency, µM (series often up to 38.3 µM), inactives show at the highest dose activity change, negative = inhibition, usual class: inhibitors; AID 463254, 2010; Ubiquitin carboxyl-terminal hydrolase 2 (Homo sapiens), O75604; 0.01% of 330,000 active;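 also: potency is read from the fitted curve at half-maximal effect; plate controls were DMSO wells for no effect and full inhibition by NEM control for full effect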
#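 Cell-free coupled assay: 10nM USP2 core preincubated 30min RT with compound in Tris-HCl pH 8.0/CaCl2/CHAPS buffer, then 25nM Ub-CHOP2 and 25nM reporter substrate; fluorescence (Ex 485/Em 531) read after 60min RT, normalized to NEM inhibition, concentration-response curves fitted.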
# The depositor's hits bear a star; ? = inconclusive; · = not tested or not shown; ! = not confirmed by another sample; [ ] = another dose, or the depositor's remark. Unless noted, calls follow the shape of the dose curve; as a rule, active = well fitted curve in the direction sought with a large enough effect; inconclusive = small, poorly fitted or top-dose-only effect, or another doubt; inactive = no such curve, though single readings can be large; an effect the other way counts as inactive or inconclusive. Unless noted, % is scaled to controls: 0 for no effect and ±100 for the full control effect.
SMILES,FBPA coupling cs,GALK inhibitor,USP1 inh,PLK1 PBD block,VDR inhibitor,USP2a inh
COc1ccc2nc(N3C(=O)C(O)=C(C(=O)c4ccco4)C3c3ccccc3OC)sc2c1 (stereo unspecified),·,-3.8%,-19.3%,?,2.3%,1.2%
CC(C)(C)C(=O)C[n+]1cccc(C(N)=O)c1,0.5,9.0%,-19.7%,29.9µM*,-14.3%,-0.9%
O=C(NCc1ccc(Cl)cc1)Nc1ccc(F)cc1,1.5,-7.2%,-20.7%,-8.1%,2.6%,3.2%
N#Cc1cc([N+](=O)[O-])ccc1N1CCCC1,3.3,·,-6.7%,26.7µM*,?,1.8%
COc1ccc(CNc2nc(-c3ccco3)nn2S(=O)(=O)c2ccc(Cl)cc2)cc1OC,·,·,-16.0%,·,4.3%,·
COc1ccccc1NC(=O)CCC(=O)Nc1cc(OC)c(NC(=O)c2cccs2)cc1OC,-2.7,8.2%,-17.5%,26.7µM*,?,-4.6%
CC1(C)CC(N=C2C([N+](=O)[O-])=CC=C3C2=NC2(CCCCC2)N3O)CC(C)(C)N1,-38.4*,4.1%,?,0.5%,-2.5%,-5.1%
O=C(Oc1ccccc1)N1CCC[C@@]2(CCN(c3ccccc3)C2)C1,-2.4,·,·,·,35.5µM*,·
Cc1cc(C=O)c(C)n1-c1ccc(Cl)c(C(=O)O)c1,4.0,7.2%,-21.4%,10.6µM*,8.5%,2.7%
CCOC(=O)CSC1=C(C#N)C(c2ccc(F)cc2)C(C(C)=O)=C(C)N1 (stereo unspecified),-39.3*,2.7%,-16.5%,-11.2%,-13.2%,-1.0%
CSc1ccccc1C(=O)Nc1cc2c(cc1C(=O)O)OCCCO2,9.2,0.1%,-22.4%,29.9µM*,-17.7%,0.0%
Cc1ccccc1OCC(=O)NCCNC(=O)c1ccncc1,1.2,6.6%,-6.0%,-6.0%,-11.2%,1.4%
O=C(Nc1ccc(N2CCCCCC2)cc1)c1ccccc1Cl,-3.5,-1.4%,-25.5%,-0.6%,1.4%,2.9%
N/C(=N\OC(=O)c1ccccc1Cl)c1cccc([N+](=O)[O-])c1,1.4,-2.3%,5.6%,-17.8%,-8.5%,-0.8%
Cc1cccc(OCCc2nnc(N)s2)c1C,2.9,4.6%,-5.8%,-4.9%,-4.7%,-1.5%
O=C1NC(=S)S/C1=C\c1ccc2ccccc2c1,6.0,-12.7%,3.3%,29.9µM*,6.0%,-0.1%
CC(C)c1ccc(Nc2nnns2)cc1,0.2,-1.0%,-14.9%,26.7µM*,79.4µM*,5.6%
c1cncc(-c2nn3c(Cn4nnc5ccccc54)nnc3s2)c1,-0.6,-0.3%,-5.2%,16.8µM*,?,-2.7%
CN(C)c1ccc(Sc2ccc3nc(N)nc(N)c3c2)cc1,·,·,-13.5%,0.8%,·,·
CCOc1ccc(/C=C/c2[nH]c(=O)[nH]c(=O)c2[N+](=O)[O-])cc1,12.7,-11.4%,-10.2%,-5.8%,?,1.3%
O=C(O)CC(NCc1ccco1)C(=O)OCCCl (stereo unspecified),-5.0,8.8%,-17.8%,-6.7%,-0.6%,0.1%
COc1cc(OC)c(NC(C)C(=O)NCc2ccccc2)cc1Cl (stereo unspecified),-49.8*,-2.8%,-1.6%,-7.6%,-8.3%,-5.8%
O=C(O)CCNc1cc(N2CCN(C(=O)c3ccco3)CC2)c2noc3c2c1C(=O)c1ccccc1-3,-25.3,1.6%,14.1µM*,48.8%,?,?
COc1cc2c(c(O)c1OC)-c1c(cc(OC)c(OC)c1O)[C@@H](OC(=O)c1ccccc1)[C@@](C)(O)[C@@H](C)[C@@H]2OC(C)=O,1.1,3.3%,·,·,·,5.1%
CN1CCc2c(sc3c2C(=O)NC(c2ccc(OC(=O)c4ccc(C(C)(C)C)cc4)cc2)N3)C1 (stereo unspecified),·,·,31.6µM*,·,22.9%,·
CC1=NN(c2ccc(Cl)cc2)C(=O)C1C(c1cccc(O)c1)c1c(C)[nH]n(-c2ccc(Cl)cc2)c1=O (stereo unspecified),14.7,0.5%,-10.8%,5.32µM*,79.4µM*,-1.0%
C=CCc1cccc2cc(C(=O)Nc3cccc(Cl)c3)c(=O)oc12,·,·,-25.0%,·,-5.4%,·
Cc1cccc(NC(=S)NNc2cccc(Cl)c2)c1,-1.3,-2.1%,-23.3%,26.7µM*,28.2µM*,-1.5%

# Screens from PubChem.
